Laboratory results taken from PubChem BioAssay (EPA / NIEHS).
Activity calls are given as the source filed them. The calls were made as follows: active = hit-call score of the fitted dose curve at least 0.9, where 1 is the maximum; inactive = score below 0.9.

experiment: ATG_TAL_CIS: Attagene CIS-FACTORIAL HepG2 Assay for human TAL Basal Promoter (AID 2282966); conditions: HepG2 Attagene cis-factorial TAL promoter reporter; actives raise or lower the signal;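 also: background control endpoint measuring basal TAL promoter reporter mRNA not a specific factor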
Method in brief: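 Background-control endpoint: basal TAL promoter reporter transcripts in transiently transfected HepG2, measured 24 h after dosing. Read-out by RT-PCR with fluorescent primer extension and capillary electrophoresis; gain or loss of signal fitted relative to DMSO.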

SMILES | outcome
NS(=O)(=O)C(F)(F)C(F)(F)C(F)(F)C(F)(F)C(F)(F)C(F)(F)C(F)(F)C(F)(F)F | inactive
ClC1=C(Cl)[C@]2(Cl)[C@@H]3[C@H]4C[C@H]([C@@H]5O[C@H]45)[C@@H]3[C@@]1(Cl)C2(Cl)Cl | inactive
O=C(NC(=O)c1cc(F)c(F)cc1Cl)Nc1cc(F)ccc1N1CCC(C(=O)O)CC1 | inactive
O=C(NC(=O)c1c(F)cccc1F)Nc1cc(Cl)c(OC(F)(F)C(F)F)c(Cl)c1 | inactive
C=CC(N)=O | inactive
N#Cc1ccc(N(CC(N)=O)CC(F)(F)F)cc1C(F)(F)F | inactive
CC(c1ccc(O)cc1)(c1ccc(O)cc1)c1ccc(O)cc1 | inactive
ClC1=C(Cl)[C@]2(Cl)[C@@H]3[C@@H](Cl)[C@H]4O[C@H]4[C@@H]3C1(Cl)C2(Cl)Cl | inactive
c1ccc(-c2ccccc2)cc1 | inactive
O=NN(c1ccccc1)c1ccccc1 | inactive
CCCN(CCC)N=O | inactive
Cc1cc(O)ccc1Cl | inactive
CN(C)c1nc(=O)n(C2CCCCC2)c(=O)n1C | inactive
Cc1ccc(O)c(C)c1 | inactive
CC#Cc1cc(C)nc(Nc2ccccc2)n1 | inactive
C[C@]12CCC(=O)C=C1CC[C@@H]1[C@@H]2CC[C@]2(C)C(=O)CC[C@@H]12 | inactive
CCCCCCCCCC[N+](C)(C)CCCCCCCCCC | inactive

SMILES | outcome
CC1=C2C[C@H]3[C@@H](CC=C4C[C@@H](O)CC[C@@]43C)[C@@H]2CC[C@]12O[C@@H]1C[C@H](C)CN[C@H]1[C@H]2C | inactive
Oc1ccc(Cl)cc1Cl | inactive
Clc1ccc(C(Cl)(Cl)Cl)cc1 | inactive
Nn1cnnc1 | inactive
CCC(C)(c1ccc(O)cc1)c1ccc(O)cc1 | inactive
OCC(O)CO | inactive
C=CC(=O)NCNC(=O)C=C | inactive
O=C(O)C(F)(F)C(F)(F)C(F)(F)C(F)(F)C(F)(F)F | inactive
Cc1cccc(C)c1N | inactive
CCC(C)(CC)c1cc(NC(=O)c2c(OC)cccc2OC)on1 | inactive
Cc1cc2c3c(c1)C(c1ccccc1)=N[C@@H](NC(=O)c1ccncc1)C(=O)N3CC2 | inactive
O=C(N[C@H]1CN2CCC1CC2)c1cc2ccoc2cn1 | inactive
CCCCCCOC(=O)c1ccccc1C(=O)OCCCCCC | inactive
O=S(=O)(O)C(F)(F)C(F)(F)C(F)(F)C(F)(F)F | inactive
C1CC2OC2CC1C1CO1 (stereo unspecified) | inactive
CCSC(=O)N(CC)C1CCCCC1 | inactive

experiment: ATG_TGFb_CIS: Attagene CIS-FACTORIAL HepG2 Assay for human Transforming Growth Factor (TGF) (AID 2282967); conditions: HepG2 Attagene CIS TGFb reporter, mRNA transcription; actives raise or lower the signal
Method in brief: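 HepG2 cells transiently transfected with cis-promoter-driven multiplexed reporter units; 24 h compound exposure. Reporter mRNA measured by RT-PCR, 6-FAM labeling, HpaI digestion and capillary electrophoresis; bidirectional fit versus DMSO baseline.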

SMILES | outcome
NS(=O)(=O)C(F)(F)C(F)(F)C(F)(F)C(F)(F)C(F)(F)C(F)(F)C(F)(F)C(F)(F)F | inactive
ClC1=C(Cl)[C@]2(Cl)[C@@H]3[C@H]4C[C@H]([C@@H]5O[C@H]45)[C@@H]3[C@@]1(Cl)C2(Cl)Cl | inactive
O=C(NC(=O)c1cc(F)c(F)cc1Cl)Nc1cc(F)ccc1N1CCC(C(=O)O)CC1 | inactive
O=C(NC(=O)c1c(F)cccc1F)Nc1cc(Cl)c(OC(F)(F)C(F)F)c(Cl)c1 | inactive
C=CC(N)=O | inactive
N#Cc1ccc(N(CC(N)=O)CC(F)(F)F)cc1C(F)(F)F | inactive
CC(c1ccc(O)cc1)(c1ccc(O)cc1)c1ccc(O)cc1 | inactive
ClC1=C(Cl)[C@]2(Cl)[C@@H]3[C@@H](Cl)[C@H]4O[C@H]4[C@@H]3C1(Cl)C2(Cl)Cl | inactive
c1ccc(-c2ccccc2)cc1 | inactive
O=NN(c1ccccc1)c1ccccc1 | inactive
CCCN(CCC)N=O | inactive
Cc1cc(O)ccc1Cl | inactive
CN(C)c1nc(=O)n(C2CCCCC2)c(=O)n1C | inactive
Cc1ccc(O)c(C)c1 | inactive
CC#Cc1cc(C)nc(Nc2ccccc2)n1 | inactive
C[C@]12CCC(=O)C=C1CC[C@@H]1[C@@H]2CC[C@]2(C)C(=O)CC[C@@H]12 | inactive
CCCCCCCCCC[N+](C)(C)CCCCCCCCCC | inactive

SMILES | outcome
CC1=C2C[C@H]3[C@@H](CC=C4C[C@@H](O)CC[C@@]43C)[C@@H]2CC[C@]12O[C@@H]1C[C@H](C)CN[C@H]1[C@H]2C | inactive
Oc1ccc(Cl)cc1Cl | inactive
Clc1ccc(C(Cl)(Cl)Cl)cc1 | inactive
Nn1cnnc1 | inactive
CCC(C)(c1ccc(O)cc1)c1ccc(O)cc1 | inactive
OCC(O)CO | inactive
C=CC(=O)NCNC(=O)C=C | inactive
O=C(O)C(F)(F)C(F)(F)C(F)(F)C(F)(F)C(F)(F)F | inactive
Cc1cccc(C)c1N | inactive
CCC(C)(CC)c1cc(NC(=O)c2c(OC)cccc2OC)on1 | inactive
Cc1cc2c3c(c1)C(c1ccccc1)=N[C@@H](NC(=O)c1ccncc1)C(=O)N3CC2 | inactive
O=C(N[C@H]1CN2CCC1CC2)c1cc2ccoc2cn1 | inactive
CCCCCCOC(=O)c1ccccc1C(=O)OCCCCCC | inactive
O=S(=O)(O)C(F)(F)C(F)(F)C(F)(F)C(F)(F)F | inactive
C1CC2OC2CC1C1CO1 (stereo unspecified) | inactive
CCSC(=O)N(CC)C1CCCCC1 | inactive
